Screening data from PubChem BioAssay.
Shown are actives, neighbours in structure and some others; about 5.1% of the full set was active somewhere.
DNA Pol III inh: blocks replication by bacterial DNA polymerase III holoenzyme. reconstituted DNA polymerase III holoenzyme replication, biochemical. Potency, µM (series often up to 57.1 µM). actives 0.25% (n = 71,000). AID 603
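Reconstituted *E. coli* holoenzyme (0.35 nM Pol III, 1 nM beta, 154 nM SSB, 2 nM primase) was preincubated with compound for 15 min at RT. Synthesis on 1.4 nM ssM13Gori ran 35 min, then was stopped with PicoGreen/EDTA and read as dsDNA fluorescence.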
Tau filament bind: tau filament binding | P10636 | recombinant tau filaments, thioflavin S fluorescence, 15 h; filaments grown with octadecylsulfate alongside compound | Potency, µM (series often up to 57.1 µM) | actives 2% (n = 71,000) | AID 596;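 also: actives lower thioflavin S fluorescence by blocking filaments or displacing dye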
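His-tagged recombinant human tau (exons 2, 3, 10; 1 uM final) fibrillized with 30 uM sodium octadecylsulfate, 15 h at 37 C, in pH 7.4 HEPES buffer with 10 uM thioflavine S and 5 mM DTT. Reduced ThS fluorescence (450/510 nm) marks activity.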
TSHR agonist: agonists of human thyroid stimulating hormone receptor. AID 926. P16473. HEK293-CNG-TSHR cells (CNG channel as cAMP sensor), membrane potential dye, cAMP. Potency, µM (highest dose often 57.1 µM), hits mostly activators. actives 0.48% (n = 73,000); active = well fitted activation curve with a large enough effect in the main read-out, with a control signal flat, not every such curve was filed as active; inconclusive = small, poorly fitted or top-dose-only effect, or a change in a side signal; inactive = no such curve, though single readings can be large or run the other way; reference of the percent scale not stated here;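 also: the control signal comes from parental cells without the receptor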
Target sequence (P16473 whole entry, looked up): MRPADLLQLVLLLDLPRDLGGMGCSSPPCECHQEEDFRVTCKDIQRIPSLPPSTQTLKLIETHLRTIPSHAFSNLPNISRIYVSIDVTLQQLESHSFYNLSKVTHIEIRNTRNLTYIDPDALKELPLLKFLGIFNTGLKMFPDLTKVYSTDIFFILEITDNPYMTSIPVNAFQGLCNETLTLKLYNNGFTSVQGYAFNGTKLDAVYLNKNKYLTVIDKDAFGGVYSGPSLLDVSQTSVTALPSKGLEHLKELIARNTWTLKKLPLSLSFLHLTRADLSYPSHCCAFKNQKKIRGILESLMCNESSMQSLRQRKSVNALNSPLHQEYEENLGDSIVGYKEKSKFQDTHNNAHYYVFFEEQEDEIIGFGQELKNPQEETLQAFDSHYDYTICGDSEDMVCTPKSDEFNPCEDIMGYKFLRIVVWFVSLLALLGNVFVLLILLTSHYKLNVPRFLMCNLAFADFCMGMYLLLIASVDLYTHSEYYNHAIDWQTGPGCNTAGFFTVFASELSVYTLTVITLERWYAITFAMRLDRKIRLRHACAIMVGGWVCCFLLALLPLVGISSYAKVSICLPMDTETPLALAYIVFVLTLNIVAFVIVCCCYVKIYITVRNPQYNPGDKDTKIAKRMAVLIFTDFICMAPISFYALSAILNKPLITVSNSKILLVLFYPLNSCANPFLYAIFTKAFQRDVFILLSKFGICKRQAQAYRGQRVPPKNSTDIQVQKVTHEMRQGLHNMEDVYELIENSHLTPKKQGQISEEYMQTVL
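HEK 293 cells stably expressing TSHR and a cAMP-gated CNG channel; parental CNG-only cells as counterscreen. Cells preloaded 60 min with membrane potential dye plus 100 uM RO 20-1724, then compound 30 min; fluorescence read at 590 nm.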
HEK293 cAMP ctrl: raises cAMP in parental HEK293 cells, TSHR agonist counter-screen; parental HEK293 CNG cAMP sensor, membrane potential fluorescence; AID 938; Potency, µM (highest dose often 57.1 µM), hits mostly activators; actives 2.5% (n = 73,000); also: nearly all actives have a fitted effect of over 55% in size
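Counterscreen for endogenous-receptor signalling: CNG-channel HEK 293 cells report cAMP rise by membrane depolarization. After 60 min dye equilibration with 100 uM RO 20-1724, compounds incubated 30 min before bottom-read fluorescence at 590 nm.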
Hsp90 Hop PPI: changes Hsp90-Hop TPR2A binding signal, up or down; AlphaScreen TPR2A-His6 binding biotin-Hsp90 C-terminal peptide; Potency, µM (titrated, usually from 57 µM); actives 0.44% (n = 71,000); active = well fitted curve in either direction with a large enough effect; inconclusive = small, poorly fitted or top-dose-only effect, or another doubt
Large screens that a line does not name were inactive; ! = a repeat was not active. Unless noted, calls follow the shape of the dose curve; as a rule, active = well fitted curve in the direction sought with a large enough effect; inconclusive = small, poorly fitted or top-dose-only effect, or another doubt; inactive = no such curve, though single readings can be large; an effect the other way counts as inactive or inconclusive.

C/C(NC(=O)c1ccccc1)=C1/C(=O)CC2C1C2(C)C (stereo not drawn)	TSHR agonist inconclusive, HEK293 cAMP ctrl 4µM, Hsp90 Hop PPI inconclusive
COc1ccc(Cl)cc1NC(=O)C1CCCN(S(=O)(=O)c2cccc3nonc23)C1 (stereo not drawn)	Tau filament bind 25µM
CCCCNc1nc(C)nc2c1nc(-c1ccccc1)n2CCN1CCCC1	TSHR agonist inconclusive, HEK293 cAMP ctrl inconclusive
O=C(Nc1ccccc1)c1ccc2nc(-c3ccco3)c(-c3ccco3)nc2c1	Tau filament bind 0.63µM
CCOCCOCC	none
COC(=O)[C@@H]1CC[C@H](C)[C@@H](c2ccc(C)cc2)N1C(=O)c1ccc(/C=N\O[C@@H]2O[C@H](COC(C)=O)[C@H](OC(C)=O)[C@H](OC(C)=O)[C@H]2OC(C)=O)cc1	none (no result: DNA Pol III inh, Tau filament bind, Hsp90 Hop PPI)
Cc1ccc(S(=O)(=O)N2CCN(C(=O)COc3ccc(-c4nnco4)cc3)CC2)cc1	none
CCCn1c(C)nc2c(c1=O)c1nc3ccccc3nc1n2CCC1=CCCCC1	TSHR agonist inconclusive, HEK293 cAMP ctrl 20µM
COC(=O)C1=C(C)N(Cc2ccccc2)C2=C3C(=O)CCCC3[C@@](O)(C(=O)OC)C(=O)N2C1c1ccccc1 (stereo partly drawn)	none (no result: DNA Pol III inh, Tau filament bind, Hsp90 Hop PPI)
Nc1nc(NCCc2ccc(O)cc2)nc2nc(-c3ccco3)nn12	Tau filament bind 32µM
CCCCCCCC/C=C\CCCCCCCC(=O)N(CCO)CCO	TSHR agonist inconclusive
O=C1c2ccccc2C(Cc2ccnc(F)c2)(Cc2ccnc(F)c2)c2ccccc21	TSHR agonist inconclusive, HEK293 cAMP ctrl 0.25µM (no result: DNA Pol III inh, Tau filament bind, Hsp90 Hop PPI)
CCCC[C@@H]1C[C@H]1C(NC(=O)c1ccccc1)c1ccccc1 (stereo partly drawn)	TSHR agonist inconclusive, HEK293 cAMP ctrl 13µM
N=C(c1ccc2ccccc2c1)c1ccccc1Cc1ccccc1	none
CCOC(=O)c1oc2ccccc2c1CSc1nnnn1-c1ccccc1	TSHR agonist inconclusive, HEK293 cAMP ctrl 16µM
COC(=O)C(NC(=O)c1ccccc1)=C(C)C	none
N#C/C(=C\c1ccc(O)c(O)c1)C(=O)Nc1ccccc1	Hsp90 Hop PPI 10µM!
CC(=O)Nc1cccc(Cn2cccn2)c1	TSHR agonist inconclusive, HEK293 cAMP ctrl 20µM
CCC(C)NC(=O)c1ccccc1C(=O)NC(C)CC (stereo not drawn)	none
COc1ccc(N2CCN(C(c3cccs3)C(C)NS(=O)(=O)c3ccccc3)CC2)cc1 (stereo not drawn)	Tau filament bind 16µM, Hsp90 Hop PPI inconclusive
COc1ccccc1CNc1ccnc(-c2cccc(NS(C)(=O)=O)c2)n1	none
COc1cc(-c2nnc(SCc3c(F)cccc3Cl)o2)cc(OC)c1OC	TSHR agonist inconclusive, HEK293 cAMP ctrl 32µM
CCCCOCCOCCOCc1cc2c(cc1CCC)OCO2	TSHR agonist inconclusive, HEK293 cAMP ctrl 32µM
COc1ccc(Cn2c(-c3ccco3)nc3oc4cc(OC)ccc4c(=O)c3c2=O)cc1	Tau filament bind 10µM, TSHR agonist 3.2µM
Cc1ccc(N2C(=O)c3ccccc3C2Nc2ccccc2F)nc1 (stereo not drawn)	TSHR agonist inconclusive, HEK293 cAMP ctrl inconclusive
CCOc1ccc2c(c1)c1nnc(SCC3CCCO3)nc1n2C (stereo not drawn)	Tau filament bind 32µM
CC1CCC(O)([C@](C)(C(=O)O)c2ccccc2)CC1 (stereo partly drawn)	none
CCC/C=C(\CCC)C(NP(=O)(c1ccccc1)c1ccccc1)c1ccc(C(F)(F)F)cc1 (stereo not drawn)	Tau filament bind inconclusive, TSHR agonist inconclusive, HEK293 cAMP ctrl 4µM
CC(C)n1c(Nc2ccccc2)nc2ccccc21	none
COCCNC(=O)C(c1ccc(C)o1)N(Cc1ccc(OC)cc1)C(=O)Cn1nnc2ccccc21 (stereo not drawn)	none
OCCNc1ncnc2c1ncn2[C@@H]1O[C@@H](CO)[C@H](O)[C@@H]1O	none
NC([N-]/N=C/c1ccccn1)=[S]=[Fe].O=S(=O)(O)O	Hsp90 Hop PPI 1.3µM
Cc1cc(C(=O)CSc2nnc(N)s2)c(C)n1CCc1ccc(Cl)cc1	TSHR agonist inconclusive, HEK293 cAMP ctrl 25µM
COc1ccc(NC(=O)N2CCC3(CC2)CCN(C(=O)c2ccco2)CC3)cc1	none
CCC[C@@H]1C[C@@]1(CCC)C(NC(=O)c1ccco1)c1ccc(Cl)cc1 (stereo partly drawn)	TSHR agonist inconclusive, HEK293 cAMP ctrl 10µM, Hsp90 Hop PPI inconclusive
COc1ccc(COC(=O)N/N=C2/C[C@@H](O)[C@@H](O)[C@@H]3[C@@H]4C(=O)N(C5CCCCC5)C(=O)[C@H]4CC[C@@H]23)cc1	none (no result: DNA Pol III inh, Tau filament bind, Hsp90 Hop PPI)
Cc1nn(-c2ccccn2)c2nc(-c3cccs3)cc(C(=O)N3CCOCC3)c12	TSHR agonist 3.2µM
O=C(Nc1ccc(F)cc1F)c1cc(-c2ccco2)on1	Tau filament bind 20µM
CCn1c(CCNC(=O)c2cccs2)nnc1SCC(=O)c1ccc(OC)cc1	Hsp90 Hop PPI inconclusive
COc1cccc2oc(-c3ccc(O)cc3)cc(=O)c12	Tau filament bind inconclusive
O=C(CCN1CCN(CCC(=O)c2ccccc2)CC1)c1ccccc1	none
Cc1c(CN(C)C)c2c(n1C)C(=O)c1ccc(Br)cc1-2	Tau filament bind 2.5µM
CN(C)CCCN1C(=O)C(=O)/C(=C(/O)c2ccc3c(c2)OCO3)C1c1cccnc1 (stereo not drawn)	none
Nc1nnnn1/N=C/c1ccccc1OCc1ccc(Cl)cc1Cl	TSHR agonist inconclusive, HEK293 cAMP ctrl 32µM
c1ccc(-c2nc3nc4ccccc4nc3n2Cc2ccco2)cc1	Tau filament bind 13µM, TSHR agonist inconclusive, HEK293 cAMP ctrl 10µM
N=c1c(C(=O)NCc2ccco2)cc2c(=O)n3ccccc3nc2n1CCc1ccccc1	Tau filament bind 0.63µM, TSHR agonist inconclusive
COc1ccccc1CN1CCCC2(CCN(C(C)=O)CC2)C1	TSHR agonist inconclusive, HEK293 cAMP ctrl inconclusive
CN1/C(=C\C(=O)COC(=O)C2COc3ccccc3O2)C(C)(C)c2ccccc21 (stereo not drawn)	none
CC(NS(C)(=O)=O)C(c1cccs1)N1CCN(c2ccccc2)CC1 (stereo not drawn)	none
CCCNC(=O)c1cc(-c2ccco2)on1	none
CCCC[C@@H]1C[C@H]1C(NC(=O)c1cccnc1)c1ccc(-c2ccccc2)cc1 (stereo partly drawn)	TSHR agonist inconclusive, HEK293 cAMP ctrl inconclusive
c1coc(-c2nc(-c3ccco3)c(-c3ccco3)nc2-c2ccco2)c1	DNA Pol III inh 1.6µM, Tau filament bind inconclusive, Hsp90 Hop PPI inconclusive
CCn1c(SCc2nc3ccccc3s2)nnc1-c1cccs1	none
CC(=O)/C(=C\c1ccccc1F)C(=O)c1ccccc1	none
CCSc1nnc(-c2cccc(S(=O)(=O)N(CC)CC)c2)n1Cc1ccccc1	TSHR agonist inconclusive, HEK293 cAMP ctrl 16µM
CCCc1cc(=O)[nH]c(Nc2ccc(N3CCCCC3)cc2)n1	Tau filament bind 25µM
COc1ccc(-c2nnc3n2N=C(c2ccccc2)CS3)cc1OC	none
COc1cc(Sc2ccc(C)cc2)c(OC)cc1N	Tau filament bind 25µM, Hsp90 Hop PPI inconclusive
